Assays:
Conditions in all cases: concentration: 1 μM, replicates: in singlicate; n = 1
STK36 = tested on: STK36
STK39 = tested on: STK39
SYK = tested on: SYK
SgK110 = tested on: SgK110
TAK1 = tested on: T1, TAK1
T1 construct: gene MAP3K7

TAOK1 = tested on: TAOK1
TAOK2 = tested on: TAOK2
TAOK3 = tested on: TAOK3
TBK1 = tested on: TBK1
TEC = tested on: TEC
TESK1 = tested on: TESK1
TGFBR1 = tested on: TGFBR1
TGFBR2 = tested on: TGFBR2
TIE1 = tested on: TIE1
TIE2 = tested on: T2, TIE2
T2 construct: gene TEK

TLK1 = tested on: TLK1
TLK2 = tested on: TLK2
TNIK = tested on: TNIK
TNK1 = tested on: TNK1
TNK2 = tested on: TNK2
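Further: KINOMEscan kinase panel screen.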

SMILES	%Inh (STK36)	%Inh (STK39)	%Inh (SYK)	%Inh (SgK110)	%Inh (TAK1)	%Inh (TAOK1)	%Inh (TAOK2)	%Inh (TAOK3)	%Inh (TBK1)	%Inh (TEC)	%Inh (TESK1)	%Inh (TGFBR1)	%Inh (TGFBR2)	%Inh (TIE1)	%Inh (TIE2)	%Inh (TLK1)	%Inh (TLK2)	%Inh (TNIK)	%Inh (TNK1)	%Inh (TNK2)
CNC(=O)c1ccccc1Nc1nc(Nc2ccc(N3CCOCC3)cc2)ncc1Cl.Cl [GSK1576028]	85%	54%	87%	90.5%	96.1%	98.8%	83%	94.2%	93.1%	99%	26%	93%	0%	100%	97.9%	52%	57%	76%	100%	98.2%
COc1cc(Nc2nccc(-c3c(-c4cccc(NC(=O)c5c(F)cccc5F)c4)nn4ccccc34)n2)cc(OC)c1OC [GSK323521]	19%	8%	28%	0%	28%	0%	0%	0%	3%	21%	36%	0%	17%	67%	46%	6%	0%	0%	0%	1%
Cl.Cl.NCC(C(=O)Nc1cc(Br)c(-c2ccnc3[nH]ccc23)s1)c1ccccc1 (stereo not shown) [GSK1269851]	0%	44%	7%	0%	0%	0%	0%	0%	7%	11%	0%	0%	0%	51%	6%	0%	0%	11%	6%	12%
COc1cc(Nc2ncc3c(C)nc(-c4cc5ccccc5[nH]4)n3n2)cc(OC)c1OC [GW869516]	6%	0%	53%	0%	48%	0%	0%	0%	58%	0%	1%	14%	0%	46%	32%	0%	0%	47%	49%	17%
CCn1c(-c2nonc2N)nc2c(C#CC(C)(C)O)ncc(OCCCCN)c21.O=C(O)C(F)(F)F.O=C(O)C(F)(F)F [GSK507274]	0%	11%	4%	0%	0%	40%	8%	0%	31%	0%	57%	0%	0%	5%	44%	0%	0%	0%	0%	11%
Cc1ccc(C(=O)N2CC[C@@H](O)C2)cc1-n1c(C)cc(OCc2ccc(F)cc2F)c(Br)c1=O	0%	0%	7%	0%	0%	31%	57%	0%	1%	0%	0%	16%	0%	0%	20%	13%	0%	0%	0%	0%
c1ccc(Oc2ccc(Nc3ccnc4cc(-c5ccc(CNCCN6CCOCC6)o5)ccc34)cc2)nc1 [GW567145]	0%	1%	14%	0%	0%	0%	0%	0%	1%	39%	3%	0%	0%	0%	0%	0%	0%	30%	27%	37%
Nc1ncnc2c1nc(-c1ccccc1)n2-c1ccccc1 [SKF-97293]	7%	0%	6%	0%	35%	38%	6%	25%	24%	8%	19%	9%	4%	9%	11%	0%	19%	0%	8%	0%
C[C@@H](Oc1cc(-n2cnc3cc(-c4ccnc(NCCS(C)(=O)=O)c4)ccc32)sc1C(N)=O)c1ccccc1Cl [GSK907232]	0%	13%	80%	0%	0%	0%	0%	0%	5%	4%	28%	5%	0%	78%	56%	0%	0%	36%	17%	33%
CC(=O)N1CCN(c2ccc(Nc3nccc(-c4sc(C(C)C)nc4-c4cccc(NS(=O)(=O)c5cccc(Cl)c5)c4)n3)cn2)CC1 [GSK1660437]	99.8%	19%	61%	0%	41%	0%	0%	3%	2%	21%	66%	76%	79%	76%	96.8%	0%	0%	10%	95.6%	28%
CC(=O)Nc1nc2cnc(Nc3cc(NC(=O)c4cccc(C5(C#N)CC5)c4Cl)ccc3C)nc2s1	0%	0%	5%	19%	3%	0%	0%	0%	0%	0%	0%	4%	0%	7%	8%	14%	0%	16%	88%	0%
Cn1cc(-c2[nH]c3cc(NC(=O)[C@H](N)C4CCCCC4)cc4c3c2C=NNC4=O)cn1	0%	59%	55%	92.1%	52%	0%	0%	0%	82%	43%	15%	0%	66%	83%	42%	8%	1%	91.9%	68%	48%
O=C(Nc1cccc(Oc2ccc3nc(NC(=O)C4CC4)cn3n2)c1)c1ccccc1C(F)(F)F	4%	11%	0%	0%	0%	0%	34%	0%	39%	5%	17%	9%	0%	16%	14%	0%	3%	9%	55%	4%
COc1cc2c(cc1OCCN1CCNCC1)ncc1c3ccc(C#N)cc3[nH]c21	6%	33%	0%	0%	95.1%	0%	4%	2%	81%	0%	2%	20%	0%	1%	5%	25%	0%	76%	4%	0%
COc1ccc(CNC(=O)NC2CCN(c3ccnc(Nc4ccc(F)cc4)n3)CC2)cc1 [GSK1379788]	0%	0%	21%	0%	0%	0%	0%	0%	2%	0%	2%	18%	0%	0%	0%	0%	0%	0%	9%	2%
CN(c1ccc(NC(=O)Nc2cc(C(F)(F)F)ccc2F)cc1)c1ccnc(Nc2ccc(S(N)(=O)=O)cc2)n1 [GW809893]	0%	0%	91.9%	0%	60%	53%	86%	79%	29%	0%	75%	0%	6%	94.3%	99.6%	0%	0%	81%	54%	0%
COc1cc(Nc2nccc(N3CCC(NC(=O)Nc4cccc(C(C)=O)c4)C3)n2)cc(OC)c1OC (stereo not shown) [GSK1379753]	30%	0%	28%	0%	0%	0%	0%	0%	28%	0%	1%	0%	0%	27%	1%	0%	0%	0%	21%	19%
COc1cccc(C(=O)Nc2cccc(Oc3ccc4nc(NC(=O)C5CC5)cn4n3)c2)c1	0%	0%	12%	0%	0%	34%	58%	0%	48%	9%	0%	0%	40%	84%	67%	4%	0%	54%	48%	5%
CN(C)S(=O)(=O)c1cc(-c2ccc3nccc(-c4cccc(S(N)(=O)=O)c4)c3c2)cnc1N [GSK1669921]	0%	0%	0%	0%	0%	18%	0%	7%	2%	12%	0%	0%	0%	26%	0%	0%	0%	13%	42%	9%
CCS(=O)(=O)c1ccc(OC)c(Nc2nccc(-c3c(-c4cccc(NC(=O)c5c(F)cccc5F)c4)nn4ncccc34)n2)c1 [GSK326180]	99.7%	16%	4%	0%	0%	0%	0%	0%	21%	4%	2%	22%	0%	47%	37%	3%	0%	0%	85%	48%
